Experimental findings from ChEMBL document CHEMBL3988442, “University of Dundee, Small-Polar-MMV Screening Library” (2021) are described below.

For some of these results: Entries with a potency or affinity are not part of this list.

Parameters in all cases: scale not given: direction of the effect not stated beside the values
The target in assay [1] is Protein translocase subunit SecA (Escherichia coli (strain K12)) (UniProt P10408). The assay is described as follows: Assay to Identify E. coli SecA ATPase Inhibitors. As to conditions: 30 µM. It is filed as functional.
Protein translocase subunit SecA (Escherichia coli (strain K12)), sequence (P10408 whole entry): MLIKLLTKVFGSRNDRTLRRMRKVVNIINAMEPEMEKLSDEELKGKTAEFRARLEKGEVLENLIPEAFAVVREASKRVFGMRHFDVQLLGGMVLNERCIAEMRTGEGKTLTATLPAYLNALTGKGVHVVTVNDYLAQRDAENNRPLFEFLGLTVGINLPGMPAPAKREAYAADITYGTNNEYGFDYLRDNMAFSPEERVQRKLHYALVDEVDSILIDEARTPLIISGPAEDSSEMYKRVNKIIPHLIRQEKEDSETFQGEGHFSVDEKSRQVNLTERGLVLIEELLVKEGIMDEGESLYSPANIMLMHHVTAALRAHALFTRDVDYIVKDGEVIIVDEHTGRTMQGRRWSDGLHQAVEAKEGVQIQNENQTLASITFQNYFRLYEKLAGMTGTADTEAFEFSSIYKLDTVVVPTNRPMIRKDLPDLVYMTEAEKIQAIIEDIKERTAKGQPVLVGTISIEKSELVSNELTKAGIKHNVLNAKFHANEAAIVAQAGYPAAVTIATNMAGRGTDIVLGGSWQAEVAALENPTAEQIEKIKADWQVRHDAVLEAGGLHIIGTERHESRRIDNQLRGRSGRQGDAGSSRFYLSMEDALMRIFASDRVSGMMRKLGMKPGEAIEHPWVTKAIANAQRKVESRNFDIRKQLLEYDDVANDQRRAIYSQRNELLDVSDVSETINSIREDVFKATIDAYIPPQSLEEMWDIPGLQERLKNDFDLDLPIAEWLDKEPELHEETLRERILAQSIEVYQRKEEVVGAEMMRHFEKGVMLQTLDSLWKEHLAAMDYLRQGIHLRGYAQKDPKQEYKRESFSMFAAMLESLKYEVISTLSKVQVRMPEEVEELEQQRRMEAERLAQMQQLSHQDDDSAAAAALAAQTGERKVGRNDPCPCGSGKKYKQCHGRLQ
Assay [2] addresses T1, Ubiquitin-activating enzyme e1, putative (Leishmania donovani (strain BPK282A1)) (UniProt E9BSI1).
T1 sequence (whole entry): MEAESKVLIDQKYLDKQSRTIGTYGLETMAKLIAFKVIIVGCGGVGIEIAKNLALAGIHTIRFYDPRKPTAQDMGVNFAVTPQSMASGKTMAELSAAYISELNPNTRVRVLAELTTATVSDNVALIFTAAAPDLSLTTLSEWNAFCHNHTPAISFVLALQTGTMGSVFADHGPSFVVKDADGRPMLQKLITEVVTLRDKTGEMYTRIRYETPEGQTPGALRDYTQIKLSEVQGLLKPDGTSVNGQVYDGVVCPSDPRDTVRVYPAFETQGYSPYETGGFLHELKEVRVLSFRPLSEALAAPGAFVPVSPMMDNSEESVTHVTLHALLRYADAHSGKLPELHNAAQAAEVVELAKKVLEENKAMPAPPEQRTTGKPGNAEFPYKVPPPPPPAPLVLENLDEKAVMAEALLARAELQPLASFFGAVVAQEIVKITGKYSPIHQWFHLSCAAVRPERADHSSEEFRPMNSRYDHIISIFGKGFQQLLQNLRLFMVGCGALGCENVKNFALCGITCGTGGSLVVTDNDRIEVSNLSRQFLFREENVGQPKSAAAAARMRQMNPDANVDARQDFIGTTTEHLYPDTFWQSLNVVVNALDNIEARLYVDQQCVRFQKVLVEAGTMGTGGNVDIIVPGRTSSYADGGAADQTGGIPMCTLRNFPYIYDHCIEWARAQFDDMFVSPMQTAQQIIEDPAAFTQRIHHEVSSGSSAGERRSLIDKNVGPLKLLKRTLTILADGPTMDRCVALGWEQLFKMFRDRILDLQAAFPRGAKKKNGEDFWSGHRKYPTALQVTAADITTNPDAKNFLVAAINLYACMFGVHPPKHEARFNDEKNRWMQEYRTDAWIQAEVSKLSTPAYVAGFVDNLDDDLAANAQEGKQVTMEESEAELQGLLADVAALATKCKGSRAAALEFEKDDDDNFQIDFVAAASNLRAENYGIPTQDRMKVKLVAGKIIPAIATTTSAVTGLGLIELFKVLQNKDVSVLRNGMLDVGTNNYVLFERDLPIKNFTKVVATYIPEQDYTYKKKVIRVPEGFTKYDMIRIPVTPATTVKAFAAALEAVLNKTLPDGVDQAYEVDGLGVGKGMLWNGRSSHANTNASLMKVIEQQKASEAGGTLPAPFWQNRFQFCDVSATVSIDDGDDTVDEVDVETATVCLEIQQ
Nature of the assay: Leishmania donovani Ubiquitin Activating Enzyme (LdE1). It is filed as functional. As to conditions: 30 µM.

Assay [3] concerns the target AMP-activated protein kinase, AMPK (Homo sapiens) (UniProt P54646+O43741+P54619+Q9UGJ0+Q9Y478+Q13131+Q9UGI9). Nature of the assay: AMP-dependent Kinase enzyme assay. An in vitro enzyme assay that detects ADP turnover that is directly proportional to AMPK activity. This uses naive AMPK that is activated during the assay with MK-8722. The format is functional. As to conditions: 30 µM.

The target in assay [4] is Sialic acid-binding Ig-like lectin 9 (Homo sapiens) (UniProt Q9Y336). The assay is described as follows: Hs-Siglec9 ALPHAscreen SOP 20170721. As to conditions: 10 µM. (In Alpha technology, singlet oxygen from a donor bead excites a nearby acceptor bead.)
Sialic acid-binding Ig-like lectin 9 (Homo sapiens), sequence (Q9Y336 whole entry): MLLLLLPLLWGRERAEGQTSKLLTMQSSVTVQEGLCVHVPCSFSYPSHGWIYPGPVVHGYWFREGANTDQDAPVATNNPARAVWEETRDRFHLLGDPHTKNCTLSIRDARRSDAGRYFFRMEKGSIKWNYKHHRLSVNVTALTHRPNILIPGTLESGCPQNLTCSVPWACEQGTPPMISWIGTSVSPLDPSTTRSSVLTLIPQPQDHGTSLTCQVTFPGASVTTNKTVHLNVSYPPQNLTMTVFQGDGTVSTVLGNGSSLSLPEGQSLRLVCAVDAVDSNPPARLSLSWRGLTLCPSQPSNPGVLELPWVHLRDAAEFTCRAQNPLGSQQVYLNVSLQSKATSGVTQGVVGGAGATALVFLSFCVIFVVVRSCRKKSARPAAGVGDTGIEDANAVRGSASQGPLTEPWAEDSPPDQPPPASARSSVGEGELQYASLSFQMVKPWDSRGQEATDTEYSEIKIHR
Another assay deals with Trypanosoma cruzi. Nature of the assay: Trypanosoma cruzi phosphomannomutase and mannose-1-phosphate guanylyltransferase assay. It is filed as functional. As to conditions: 10 µM.
Assay [5] addresses T2, Arginase-2, mitochondrial (Homo sapiens) (UniProt P78540).
T2 sequence (whole entry): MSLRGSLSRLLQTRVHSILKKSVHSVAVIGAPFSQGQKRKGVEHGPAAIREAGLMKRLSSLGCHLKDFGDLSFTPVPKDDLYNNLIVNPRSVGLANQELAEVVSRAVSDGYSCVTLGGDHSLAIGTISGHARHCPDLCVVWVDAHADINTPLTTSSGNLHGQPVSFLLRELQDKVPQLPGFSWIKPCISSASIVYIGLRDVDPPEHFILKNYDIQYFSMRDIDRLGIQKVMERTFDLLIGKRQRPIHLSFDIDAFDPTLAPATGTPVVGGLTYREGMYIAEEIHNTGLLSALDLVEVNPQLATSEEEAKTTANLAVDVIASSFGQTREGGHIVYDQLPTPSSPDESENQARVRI
Nature of the assay: in vitro enzyme assay to detect the production of urea directly proportional to the activity of Arginase II. Further: in the data most compounds retested in dose-response had high values. It is filed as functional. As to conditions: 33.3 µM.

Assay [6] concerns the target T3, Proteasome subunit beta (Trypanosoma cruzi) (UniProt O96673).
T3 sequence (whole entry): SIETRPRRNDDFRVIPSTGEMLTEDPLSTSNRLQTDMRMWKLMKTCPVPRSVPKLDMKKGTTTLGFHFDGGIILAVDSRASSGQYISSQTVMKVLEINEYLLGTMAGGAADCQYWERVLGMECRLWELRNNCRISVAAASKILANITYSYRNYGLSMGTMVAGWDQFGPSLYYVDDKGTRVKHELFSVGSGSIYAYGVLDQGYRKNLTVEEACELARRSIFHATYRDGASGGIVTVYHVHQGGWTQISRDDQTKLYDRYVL
The assay is described as follows: Trypanosoma cruzi proteasome chymotrypsin-like activity (TcProtChymo) assay. Further: in the data most compounds retested in dose-response had high values. As to conditions: 9.37 µM. The format is functional.

The species named for a further assay is Homo sapiens. Nature of the assay: To identify inhibition of the IFN signalling (Jak-Stat) pathway via expression of an eGFP reporter gene under the control of an IFN-stimulated response element (ISRE) containing MxA promoter. It is filed as functional. As to conditions: 30 µM. For orientation: A reporter such as luciferase makes a cellular process visible.

Assay [7] addresses T4, Tyrosyl-tRNA synthetase, putative (Trypanosoma cruzi (strain CL Brener)) (UniProt Q4DSP6).
T4 sequence (whole entry): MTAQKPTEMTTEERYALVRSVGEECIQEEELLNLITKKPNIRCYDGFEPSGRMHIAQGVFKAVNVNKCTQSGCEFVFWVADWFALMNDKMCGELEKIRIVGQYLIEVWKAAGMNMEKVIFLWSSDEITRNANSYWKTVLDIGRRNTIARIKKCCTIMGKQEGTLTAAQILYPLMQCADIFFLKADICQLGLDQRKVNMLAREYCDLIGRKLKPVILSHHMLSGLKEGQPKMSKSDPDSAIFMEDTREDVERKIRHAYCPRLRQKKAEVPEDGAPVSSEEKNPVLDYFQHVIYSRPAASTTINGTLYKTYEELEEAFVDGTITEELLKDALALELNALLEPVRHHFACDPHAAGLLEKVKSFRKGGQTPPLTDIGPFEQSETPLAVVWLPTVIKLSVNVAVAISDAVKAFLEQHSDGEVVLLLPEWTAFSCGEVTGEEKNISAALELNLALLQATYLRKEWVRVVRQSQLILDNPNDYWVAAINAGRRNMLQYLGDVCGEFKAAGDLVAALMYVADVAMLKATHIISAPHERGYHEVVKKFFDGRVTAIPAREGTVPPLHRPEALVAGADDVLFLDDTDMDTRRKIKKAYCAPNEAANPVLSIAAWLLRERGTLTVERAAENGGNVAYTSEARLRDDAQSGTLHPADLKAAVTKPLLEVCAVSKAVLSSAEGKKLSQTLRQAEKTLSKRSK
Nature of the assay: Trypanosoma cruzi tyrosyl tRNA synthetase (TcYRS) _High Tyrosine SOP. Further: in the data most compounds retested in dose-response had high values. It is filed as functional. As to conditions: 30 µM.

For assay [8], the target named is T4, Tyrosyl-tRNA synthetase, putative (Trypanosoma cruzi (strain CL Brener)). The assay is described as follows: Trypanosoma cruzi tyrosyl tRNA synthetase (TcYRS) SOP. The format is functional. As to conditions: 30 µM.
Assay [9] has as its target Chromo domain-containing protein 1 (Saccharomyces cerevisiae (strain ATCC 204508 / S288c) (Baker's yeast)) (UniProt P32657). Nature of the assay: ScCHD-1 Enzyme Inhibition Assay. Further: in the data most compounds retested in dose-response had high values. The format is functional. As to conditions: 30 µM.

Chromo domain-containing protein 1 (Saccharomyces cerevisiae (strain ATCC 204508 / S288c) (Baker's yeast)), sequence (P32657 whole entry, the tested form may be a part): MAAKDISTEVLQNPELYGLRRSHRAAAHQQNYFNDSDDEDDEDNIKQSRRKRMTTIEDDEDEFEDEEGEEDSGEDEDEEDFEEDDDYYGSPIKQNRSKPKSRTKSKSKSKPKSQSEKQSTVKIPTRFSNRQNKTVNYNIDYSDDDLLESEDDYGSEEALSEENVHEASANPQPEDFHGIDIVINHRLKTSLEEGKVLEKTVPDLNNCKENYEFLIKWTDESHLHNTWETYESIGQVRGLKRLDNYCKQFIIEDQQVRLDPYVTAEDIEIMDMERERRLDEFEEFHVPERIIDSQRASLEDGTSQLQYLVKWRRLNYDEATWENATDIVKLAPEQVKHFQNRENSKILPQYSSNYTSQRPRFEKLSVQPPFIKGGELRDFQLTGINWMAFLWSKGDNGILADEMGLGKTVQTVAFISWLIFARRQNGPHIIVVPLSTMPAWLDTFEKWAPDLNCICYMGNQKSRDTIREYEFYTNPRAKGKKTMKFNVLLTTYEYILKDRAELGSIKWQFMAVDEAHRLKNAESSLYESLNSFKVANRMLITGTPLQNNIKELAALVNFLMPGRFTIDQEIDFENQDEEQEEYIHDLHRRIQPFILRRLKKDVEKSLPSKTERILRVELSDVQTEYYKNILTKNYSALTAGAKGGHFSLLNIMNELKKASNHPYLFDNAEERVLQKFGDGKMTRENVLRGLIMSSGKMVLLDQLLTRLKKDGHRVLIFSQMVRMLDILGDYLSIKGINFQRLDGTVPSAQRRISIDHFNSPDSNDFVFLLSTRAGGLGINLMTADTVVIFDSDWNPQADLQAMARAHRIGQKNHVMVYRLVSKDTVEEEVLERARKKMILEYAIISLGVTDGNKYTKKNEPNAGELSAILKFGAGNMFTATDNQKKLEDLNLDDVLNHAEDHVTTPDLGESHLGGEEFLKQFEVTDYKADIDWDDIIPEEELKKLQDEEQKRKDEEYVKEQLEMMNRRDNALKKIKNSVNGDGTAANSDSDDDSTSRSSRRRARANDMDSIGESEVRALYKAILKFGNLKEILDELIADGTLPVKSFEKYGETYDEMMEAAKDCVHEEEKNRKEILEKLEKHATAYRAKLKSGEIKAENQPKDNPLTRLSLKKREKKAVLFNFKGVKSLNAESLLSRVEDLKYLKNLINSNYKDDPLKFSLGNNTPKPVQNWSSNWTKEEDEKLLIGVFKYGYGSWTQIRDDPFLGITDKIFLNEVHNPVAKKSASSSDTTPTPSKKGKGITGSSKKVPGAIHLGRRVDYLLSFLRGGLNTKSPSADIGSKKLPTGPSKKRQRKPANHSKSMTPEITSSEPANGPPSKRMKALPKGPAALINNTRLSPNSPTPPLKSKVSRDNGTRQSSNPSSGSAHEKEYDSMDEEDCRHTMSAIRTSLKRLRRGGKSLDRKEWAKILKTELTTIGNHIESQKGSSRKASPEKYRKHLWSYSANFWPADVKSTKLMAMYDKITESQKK

As for `COCc1ncn2c1CN(C(=O)C1CC=CC1)CC2`, the Percent Effect is -10.3% in assay [1]; 2.7% in assay [2]; -2.21% in assay [3]; -3.27% in [4]; -2.64% with Trypanosoma cruzi; -1.74% in assay [5]. Also, the Percent Effect in [6] came to 3.69%; in the assay listed under Homo sapiens, 2.37%; in assay [7], 6.45%; in assay [8], 11.1%; in assay [9] it was 0.611%.
Regarding `Cc1ccc(CN2Cc3c(C(=O)N(C)C)nn(C)c3C2)s1`, the Percent Effect in assay [1] is -0.916%; in assay [2] it was -19.2%; in assay [3], -24.4%; in assay [4], 6.15%; with Trypanosoma cruzi, 6.75%; in assay [5], -1.2%. Moreover, the Percent Effect was 7.79% in assay [6]; -12.5% in the assay listed under Homo sapiens; 3.12% in assay [7]; 11.1% in assay [8]; -3.35% in assay [9].
For the compound `Cc1ncnc2c1CCN(Cc1cccs1)CC2`, the Percent Effect was -2.76% in assay [1]; 8% in assay [2]; 10% in assay [3]; -1.57% in [4]; -6.18% with Trypanosoma cruzi; -55.7% in assay [5]. For the same compound, the Percent Effect in assay [6] is -1.2%; in the assay filed under Homo sapiens it was 10.4%; in [7] it was 8.33%; in assay [8] it was 7.5%; in assay [9] it was -6.96%.
With `COCCO[C@@H]1CCN(Cc2csc(C)n2)[C@H]1Cc1ccccc1`, the Percent Effect in assay [1] is -2.84%; in assay [2] it was -5.41%; in assay [3], -0.151%; in assay [4], -7.92%; in the assay on Trypanosoma cruzi, -3.03%; in assay [5], -1.24%. The Percent Effect in assay [6] was -1.29%; in the assay listed under Homo sapiens, 8.8%; in assay [7], 1.07%; in assay [8], -1.24%; in assay [9], -1.36%.
Consider `CCOC(=O)C1CCN(C(=O)Cn2ccc3cc(Br)ccc32)CC1`, for which the Percent Effect in [1] is -3.71%; in [2], 14.7%; in assay [3] it was -7.58%; in [4], -2.58%; with Trypanosoma cruzi, 6.29%; in [5], -0.88%. Besides, the Percent Effect was 9.43% in assay [6]; 4.34% in the assay listed under Homo sapiens; 1.06% in [7]; 10.3% in [8]; -13.5% in assay [9].
For the compound `COc1ccc(CN2CCn3cc(CN4CCN(C)CC4)nc3C2)cc1`, the Percent Effect in assay [1] is -4.41%; in assay [2] it was 8.11%; in assay [3] it was 4.53%; in assay [4], -5.52%; with Trypanosoma cruzi, -2.83%; in assay [5], 4.78%. The Percent Effect in assay [6] was 18.4%; in the assay listed under Homo sapiens, -7.72%; in assay [7], -2.16%; in assay [8] it was 5.13%; in assay [9], 3.23%.
For `COc1ccc(CN(C)CC2CCCN2c2cccnn2)cc1F` (stereo not drawn), the Percent Effect in assay [1] is 1.17%; in [2], 15.6%; in [3] it was 13.3%; in assay [4], -7.91%; with Trypanosoma cruzi, -2.25%; in [5], -7.79%. For the same compound, the Percent Effect in assay [6] was 13.8%; in the assay filed under Homo sapiens it was 18.7%; in [7], 7.62%; in assay [8], 18.8%; in assay [9], -22.1%.
As to `O=C(c1cccc(F)c1)N1CCOC(c2nc(-c3ncccn3)no2)C1` (stereo not drawn), the Percent Effect in [1] was -7.06%; in assay [2], 5.33%; in assay [3], 0.687%; in assay [4], -2.48%; in the assay on Trypanosoma cruzi, -4.53%; in assay [5], -0.699%. Also, the Percent Effect in assay [6] was 3.44%; in the assay listed under Homo sapiens, 17.9%; in assay [7], 3.19%; in assay [8] it was 6.41%; in assay [9], -2.27%.
